# G9a inh = qHTS Assay for Inhibitors of Histone Lysine Methyltransferase G9a; Histone-lysine N-methyltransferase EHMT2 (Homo sapiens), Q96KQ7; G9a H3K9 monomethylation, AlphaScreen, 2 h; Potency, µM (top dose mostly 102 µM), inactives show top-dose activity, negative = inhibition, usual class: inhibitors; 350,000 tested, 8.8% active; further: on the % scale 0 is the no-effect control and ±100 the full control effect; nearly all actives have a fitted effect of over 75% in size
# Target sequence (Q96KQ7 913-1193 limits assumed): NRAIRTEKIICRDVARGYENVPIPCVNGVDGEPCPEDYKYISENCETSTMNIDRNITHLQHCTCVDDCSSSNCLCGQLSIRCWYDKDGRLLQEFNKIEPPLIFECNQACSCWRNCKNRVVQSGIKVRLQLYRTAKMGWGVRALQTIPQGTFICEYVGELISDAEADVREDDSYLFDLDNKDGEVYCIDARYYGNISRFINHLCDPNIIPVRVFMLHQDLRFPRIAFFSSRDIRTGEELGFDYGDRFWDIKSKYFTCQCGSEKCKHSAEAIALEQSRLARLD
#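 AlphaScreen read-out: biotin-H3K9 peptide (500 nM) methylation by 20 nM enzyme with 20 uM SAM, 2 h at room temperature after 15 min compound preincubation; anti-monomethyl H3K9 antibody plus donor/acceptor beads, 10 min dark.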
# Sfp inh = qHTS Assay for Inhibitors of Bacillus subtilis Sfp phosphopantetheinyl transferase (PPTase); AID 1490, 2009; Biochemical Sfp PPTase activity, qHTS; 310,000 tested, 3.5% active; Potency, µM, without a hit: largest response in the series, negative = inhibition, most hits filed as inhibitors;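 further: the enzyme is Sfp with the accession as filed and its product quenches rhodamine fluorescence; 0% = enzyme reaction without inhibitor and -100% = no enzyme wells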
#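 With Hepes-Na pH 7.6 buffer containing 10 mM MgCl2, Sfp (15 nM) modified BHQ-2-YbbR (12.5 uM) using rhodamine-CoA (5 uM). Two reads 30 minutes apart at 525/598 nm yielded each well's rate.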
# BAZ2B block = qHTS Assay for Inhibitors of BAZ2B | Bromodomain adjacent to zinc finger domain protein 2B (Homo sapiens), Q9UIF8 | AlphaScreen BAZ2B-H3K14Ac peptide displacement | Potency, µM (titrated, usually from 114 µM), without a hit: top-dose activity change, negative = inhibition, hits mostly inhibitors | 360,000 tested, 4.4% active | AID 504333, 2011; further: on the % scale 0 is the no-effect control and ±100 the full control effect; nearly all actives have a fitted effect of over 60% in size
#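 Multi-concentration screen (max 110 uM) measuring displacement of acetylated histone H3 peptide from BAZ2B by AlphaScreen, using 50 nM protein, 50 nM peptide and 10 ug/mL streptavidin donor plus Ni-chelate acceptor beads.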
# HP1b chromo inh = HTS for Inhibitors of HP1-beta Chromodomain Interactions with Methylated Histone Tails; AlphaScreen HP1-beta / biotin-H3K9me3 peptide binding; Potency, µM (doses to about 114 µM), for the others: at the top dose activity change, negative = inhibition, actives largely listed as inhibitors; Chromobox protein homolog 1 (Homo sapiens), P83916; 390,000 tested, 0.56% active; AID 540317, 2011; further: nearly all actives have a fitted effect of over 70% in size
# Target sequence (P83916 whole entry, looked up): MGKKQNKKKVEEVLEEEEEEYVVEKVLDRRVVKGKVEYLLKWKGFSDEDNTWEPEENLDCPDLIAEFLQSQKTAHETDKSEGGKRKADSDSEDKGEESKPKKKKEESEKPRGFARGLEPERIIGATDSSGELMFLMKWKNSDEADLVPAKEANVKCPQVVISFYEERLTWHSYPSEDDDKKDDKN
#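 AlphaScreen: HP1-beta (50 nM) preformed 30 min with biotin-H3(1-18)K9me3 peptide (50 nM) in PBS pH 7.4, 0.01% Tween-20. Compound added for 30 min at RT, then streptavidin donor/nickel chelate acceptor beads (10 ug/mL) for 30 min.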
# L3MBTL1 block = qHTS Assay for the Inhibitors of L3MBTL1. AID 485360, 2010. Lethal(3)malignant brain tumor-like protein 1 (Homo sapiens), Q9Y468. AlphaScreen L3MBTL1–H3K9me1 peptide binding. Potency, µM (titrated, usually from 57.1 µM), for inactives: at the highest dose activity, negative = inhibition, usual class: inhibitors. 230,000 tested, 0.66% active; further: on the % scale 0 is the no-effect control and ±100 the full control effect; nearly all actives have a fitted effect of over 60% in size
#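 Displacement of a biotinylated histone H3(1-15) peptide monomethylated at Lys9 (75 nM) from L3MBTL1 (50 nM) was measured by AlphaScreen after a 30 min room-temperature compound incubation; cefsulodin titration served as intraplate control.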
# JMJD2A Tudor inh = qHTS Assay for Inhibitors of JMJD2A-Tudor Domain | AlphaScreen JMJD2A-Tudor / H3K4me3 peptide binding | 390,000 tested, 4.4% active | Potency, µM (highest dose often 114 µM), inactives show at the highest dose activity change, negative = inhibition, usual class: inhibitors | AID 504339, 2011; further: on the % scale 0 is the no-effect control and ±100 the full control effect; nearly all actives have a fitted effect of over 50% in size
# Starred values were filed as active, the others as inactive; ? = inconclusive; . = not tested or not shown; [ ] = remark or other dose. Compounds with a hit are over-represented: about 12% of the library has one in this group of screens. The call rests on the fitted dose curve; in most records, active means well fitted curve in the direction sought with a large enough effect; inconclusive means small, poorly fitted or top-dose-only effect, or another doubt; inactive means no such curve, though single readings can be large; an effect the other way counts as inactive or inconclusive. Potency means the concentration at half of the fitted maximal effect.
SMILES,G9a inh,Sfp inh,BAZ2B block,HP1b chromo inh,L3MBTL1 block,JMJD2A Tudor inh
O=C1NC(=S)S/C1=C\c1ccc(SCc2ccco2)o1,10µM*,20µM*,18µM*,11µM*,3.5µM*,6.3µM*
COc1ccc(CNC(=O)C2CCN(c3nc4ccc(C)cc4[nH]3)CC2)cc1,0%[59 µM],.,4%,21%[57 µM],.,4%
Cc1ccc(S(=O)(=O)N(C)c2ccc(N)cc2)cc1,-5%,20%,5%,17%,.,1%
O=C(COc1ccc(Cl)cc1)Nc1nnc(-c2ccco2)o1,-29%,6%,22µM*,26%,?,28µM*
CCc1cc(-c2[nH]ncc2-c2ccc(OC)cc2)c(O)cc1O,12%[2.33 µM],16%,?,-14%,.,?
CC1=C(c2ccc(C)c(C)c2)S(=O)(=O)N=C1N1CCC(C(=O)N2CCC(C(N)=O)CC2)CC1,16%[59 µM],.,1%,25%,.,0%
O=C(CSc1ccsc1[N+](=O)[O-])NC1CCCC1,32µM*,7%,-38%,5%,.,-24%
Cc1ccc(-n2c(Cc3cccn3C)nnc2SCC(=O)NCc2ccc3c(c2)OCO3)cc1,?,1%,50µM*,-6%,-30%,?
NC(=O)c1cccc2ccccc12,.,20%,4%,27%,8%,-6%
COc1cc(Cl)c(C)cc1NC(=O)CCCN1C(=O)C(c2ccccc2)Oc2cccnc21 (stereo not given),-28%[59 µM],.,-17%,30%,.,-14%
Cc1cc(C)c2nc(N(Cc3cccnc3)C(=O)c3cccs3)sc2c1,11%[59 µM],.,-4%,4%,.,-16%
O=C(O)c1ccc(NC2=C(N3CCOCC3)C(=O)c3ccccc3C2=O)cc1,?,-2%,?,13%,-20%,-17%
COc1cccc(C2/C(=C(/O)c3cnn(-c4ccccc4)c3C)C(=O)C(=O)N2CCN(C)C)c1OC (stereo not given),14µM*,16%,?,21%,-11%,-15%[57.1 µM]
CC(C)(C)c1ccc(Oc2ccc(NC(=O)CCC(=O)OCC(=O)c3ccccc3)cc2)cc1,1%[59 µM],.,-1%,25%,.,5%
CCOc1ccc(CCNc2ncnc3onc(-c4ccc(Cl)cc4)c23)cc1,11%[59 µM],.,31%[57.1 µM],71%,.,24%
CCOc1ccc(-n2c(Cc3ccccc3)nnc2SCc2nc(-c3cccs3)no2)cc1,-30%[59 µM],.,-36%,2%,.,-28%
O=C(/C=C/c1ccc(Cl)cc1)NC(=S)Nc1ccc(C(=O)O)cc1,?,-6%,50µM*,?,.,22µM*
CC1CCCCN1C(=O)c1ccc2c(c1)N(Cc1ccc(Cl)cc1)C(=O)c1ccccc1S2=O (stereo not given),-17%[59 µM],.,-25%,27%,.,-19%
CCc1c(C)sc2nc3c(C(=O)N4CCOCC4)cc(C(=O)c4ccccc4O)cn3c(=O)c12,-43%,4%,?,14%,-17%,?
Cc1cccc(-c2noc(CCC(=O)NCCc3ccccc3)n2)c1,9%,9%,15%,54%,.,-11%
COc1cc(NC(=O)Cc2cccs2)cc(OC)c1,11%[59 µM],14%,14%,?,-4%,-15%[11.4 µM]
COc1ccc(-c2csc(Nc3ccc(S(=O)(=O)Nc4cc(OC)nc(OC)n4)cc3)n2)cc1,-12%[59 µM],?,45µM*,?,-11%,?
COc1ccccc1NC(=O)C(Cc1ccccc1)NS(=O)(=O)c1ccc2c(c1)c(=O)n(C)c(=O)n2C (stereo not given),?,.,-5%,48%,.,-10%
COc1ccc(OC2C=CC(c3ccccc3)OC2CO)c(C(C)(C)C)c1 (stereo not given),.,14%,.,.,.,.
Cc1nc(-c2ccc(NS(=O)(=O)c3ccccc3)cc2)cs1,-31%,-19%,-8%,13%,-11%,-6%
SMILES,G9a inh,Sfp inh,BAZ2B block,HP1b chromo inh,L3MBTL1 block,JMJD2A Tudor inh
Cc1ccc(NCC(=O)N/N=C/c2ccc(C(=O)O)cc2)cc1,-23%,-30%,-13%,35%,.,-7%[11.4 µM]
O=C1NNC(c2ccccc2)=N/C1=C\c1ccccc1Cl,.,11%,-18%,19%,-5%,-32%
O=C(/C=C/c1ccco1)NC(=S)Nc1ccc(O)c(-c2nc3ccccc3s2)c1,40µM*,-19%,-4%,-1%,?,?
COc1cc(Cl)c(C)cc1NCC(=O)Nc1cccc(S(=O)(=O)N2CCCC2)c1,11µM*,.,?,-18%,-1%,?
Cc1cnc(C(=O)N2CCc3c([nH]c4ccccc34)C2c2ccc(F)cc2)cn1 (stereo not given),.,-1%,28µM*,-7%,-13%,?
COc1ccccc1-c1nc(N)n[nH]1,.,-5%,1%,50%,3%,-3%
COc1ccc(NC(=S)N2CCN(c3ccc([N+](=O)[O-])cc3)CC2)cc1OC,.,22µM*,-33%,-3%,26%,?
c1ccc(CSc2nnc([C@@H]3CCCN3)o2)cc1,.,-18%,50µM*,70%,7%,?
Cc1ccc(NC(=O)C2CCN(C(=O)c3cnn(-c4ccccc4)c3-n3cccc3)CC2)cc1,10%[59 µM],.,-26%,24%,.,-17%
O=C(c1cc(-c2ccccc2Cl)nc2ccccc12)N1CCN(c2ccccc2O)CC1,56µM*,.,-35%,-6%,-13%,-32%
O=C(CSc1nnc(C2CC2)n1Cc1ccccc1)c1cc2ccccc2o1,45µM*,-13%,-35%,14%,-4%,56µM*
COC(=O)C(NNc1ccccc1)(NC(=O)c1cccc(F)c1)C(F)(F)F (stereo not given),2.2µM*,?,?,35%,.,-11%
O=C(c1cc(C(F)(F)F)cc(C(F)(F)F)c1)N1CCC2(CCCN(c3ccccc3)C2)CC1,4%[12.7 µM],19%,.,.,.,.
Cc1ccc(C)c(Cn2c(=O)n(CCCCCC(=O)NCc3ccc4c(c3)OCO4)c(=O)c3sccc32)c1,-4%[59 µM],.,-16%,12%,.,-12%
CCOc1cc(/C=C2/C(=N)N3C(=NC2=O)SN=C3S(=O)(=O)C(C)C)ccc1OC(=O)c1ccco1,35µM*,-11%,-35%,-5%,.,-25%
CC(=C\c1ccco1)/C=C(\C#N)C(=O)NCCc1c[nH]c2ccccc12,13µM*,4%,?,9%,-21%,?
